Compound activity from PubChem BioAssay.
mHTT-CaM PPI inh: inhibitors of human mutant huntingtin-calmodulin interaction | AlphaScreen His-mHTT/GST-CaM binding, luminescence | inhibition, % at 15 µM | hit rate 3.6% among 190,000
Pf apPOL inh: Pf-apPOL DNA polymerase inhibition. AID 1794808. Recombinant Pf-apPOL, molecular beacon fluorescence, 1.5 h. inhibition, % at 10 µM. hit rate 0.25% among 210,000
A number is an active result; n = inactive; x = no result given; ! = repeats disagree. Sampled rows, rich in hits. Any-hit rate of the full collection: about 3.6%. Rule as the data show it: active = inhibition above about 50%; inactive = the rest.

SMILES	mHTT-CaM PPI inh	Pf apPOL inh
Cc1sc2ccn(Cc3ccc(F)cc3)c(=O)c2c1C(=O)N1CCC(C)CC1	80	n
O=C1c2ccccc2-c2onc3c(N4CCOCC4)cc(Nc4cccc(F)c4)c1c23	n	n
COc1cc(/C=C/c2[nH]c(=O)[nH]c(=O)c2[N+](=O)[O-])ccc1OCc1ccccc1Cl	n	n
Cn1nc(-c2nc(-c3ccc(F)cc3)no2)c2c1CCN(C(=O)COc1ccccc1)C2	n	n
COc1cc(OC)cc(-c2nc3n(n2)C(c2ccccc2)C2=C(CCCC2=O)N3)c1 (configuration not stated)	n	n
C=C1CCN([C@@H](CC(C)C)C(=O)N2CCOCC2)S(=O)(=O)c2ccccc21	n	n
O=C1CCC[C@@H]2C[C@@]3(C[C@@H]4CCN1[C@H]24)Nc1cc(Cl)ccc1NC3=NCc1ccccc1	62.5	n
Cc1[nH]c2ccccc2c1SCCNC(=O)COc1ccc(Cl)cc1	84	n
CC1CCC2(CC1)N=C(c1ccccc1)C(=O)N2CC(=O)Nc1ccc(F)cc1 (configuration not stated)	58	n
Cc1ccc(NC(=O)N2CCCC(CCC(=O)NCc3cc(F)cc(F)c3)C2)cc1 (configuration not stated)	n	n
CCc1cc2c3c(c1)C(C)=CC(C)(C)N3C(=O)C2=O	72	n
O=C1c2ccccc2NC(c2cccc(O)c2)N1c1ccc(F)cc1 (configuration not stated)	n	n
COc1ccc(C2=NN3C(C2)c2ccccc2OC32CCCCC2)cc1OC (configuration not stated)	n	n
O=C(CC(c1ccccc1)c1ccccc1)NCCn1nc(-c2ccco2)ccc1=O	69	n
CCC(=O)N1c2ccccc2-c2nnc(SC)nc2OC1CC (configuration not stated)	n	n
N=C1NC(=O)/C(=C/c2cc(Br)cc(Cl)c2O)S1	n	n
N#C/C(=C\c1c(F)cccc1Cl)c1nn(CCO)c(N)c1C#N	n	n
O=C(Nc1cccc2cccnc12)c1ccc(Cl)cc1Cl	n	n
CC1(c2ccccc2)CC(C)(C)N(C(=O)C(F)(F)F)c2ccccc21 (configuration not stated)	n	n
Cc1cc(NS(=O)(=O)c2ccc(Nc3nc(-c4c(C)nc5ncccn45)cs3)cc2)no1	n	n
N#CC1=C(N)Oc2n[nH]c(-c3ccc(Cl)cc3)c2C1c1cn[nH]c1-c1ccc(F)cc1 (configuration not stated)	n	n
CCOc1ccc2sc(C=NCc3ccc(F)cc3)c(O)c2c1	n	n
CC(C)c1ccc(C(=O)N2CCCC2COc2ccc(C(=O)N3CCOCC3)cc2)cc1 (configuration not stated)	n	52
O=C1OCCN1C(=O)[C@H]1[C@H](c2ccc(Cl)cc2)C(c2cccc(Cl)c2)=NN1c1ccccc1	n	n
COc1cccc2c1OC1(C)CC2NC(=O)N1c1cccc(C(=O)NCc2cccs2)c1 (configuration not stated)	n	n
SMILES	mHTT-CaM PPI inh	Pf apPOL inh
CCN(CC)S(=O)(=O)c1ccc(-c2csc(=Nc3ccc(C)cc3)n2C)cc1	n	n
Cc1[nH]c2ccccc2c1SCCNC(=O)COc1ccc(Cl)cc1Cl	93	n
COc1ccc(S(=O)(=O)Nc2ccc3c(c2)OCO3)cc1Br	n	x
CC(=O)N1CCc2c(c(COCc3ccc(C)cc3)nn2C)C1	n	n
CNC(=O)CC1CCN(c2ccnc(NC)n2)CC1	n	93
Cc1ccc(C2=NN(C(=O)CN3CCOCC3)C(c3ccccc3F)C2)c(C)c1 (configuration not stated)	n	n
Cc1nc(-c2ccncc2)nc2c1CCC(=O)N2CCN1CCCC1	n	56.2
COc1ccc2c(COc3ccc4c(=O)c(-c5ccccc5)coc4c3)cc(=O)oc2c1	n	n
CCc1cccc(CC)c1NC(=O)c1sc2nc3c(c(-c4cccs4)c2c1N)CCCC3	x	n
O=C(c1ccc(Cl)cc1)N1CCC(Cc2nnc(-c3ccccc3)o2)CC1	n	n
O=C1CC(c2ccccc2)CC2=C1C(c1ccc(Cl)cc1)C1=C(N2)c2ccccc2C1=O (configuration not stated)	n	n
Cc1cc(Cl)ccc1Nc1ncnc2c1nc1n2CCCC1	n	n
COc1cc2oc(-c3ccccc3)cc(=O)c2c(O)c1CN(C)C	100	n
Cc1oc2ccn(Cc3ccc(F)cc3)c(=O)c2c1C(=O)N1CCCCC1	59	n
CCOC(=O)Cc1csc(NC(=O)CSc2ccccn2)n1	x	n
O=C(CC(c1ccccc1)c1ccccc1)n1nnc2ccccc21	n	n
CCOC(=O)Oc1c(Cl)cc2oc(=O)sc2c1Br	54.0	n
Clc1ccc(-c2cn3c(n2)CCC3)cc1Cl	n	n
O=c1/c(=C/c2cccc([N+](=O)[O-])c2)sc2nc3ccccc3n12	n	n
O=C(NCC(O)c1ccsc1)c1ccc2c(c1)OCO2 (configuration not stated)	n	n
N#CC1=C(N)N(c2ccc(Cl)cc2)C2=C(C(=O)CCC2)C1c1cc(Br)cs1 (configuration not stated)	55	n
CN(C)c1ccc(NC(=O)CCN2CCN(C3c4ccccc4-c4ccccc43)CC2)cc1	93	n
Cc1ccc2nc(NC(=O)CN3C(=O)c4ccccc4C3=O)sc2c1	n	n
COc1ccc(NS(=O)(=O)c2ccc3[nH]c4c(c3c2)CCCC4)cc1	80	n
Nc1ccc2oc(-c3ccc(I)cc3)nc2c1	n	n
SMILES	mHTT-CaM PPI inh	Pf apPOL inh
O=c1c2ccccc2nc2c3ccccc3c(NCc3ccco3)nn12	65	n
C#CC1(O)CCC2C3CCc4cc(O)ccc4C3CCC21C (configuration not stated)	n	n
O=C1C[C@H]2C=CCc3cccc(c32)CN1Cc1ccc(Cl)cc1	n	n
COc1cccc(-c2ccc3nc(C(=O)NCc4ccncc4)cn3c2)c1	52.2	n
Cc1ccccc1NC(=O)Nc1nnc(COc2ccccc2Cl)s1	n	n
N#Cc1ccc(N2CCN(C(=O)c3ccc(F)cc3Cl)CC2)cc1	x	n
CCc1nc(C2CCCN2S(=O)(=O)c2ccc(Cl)s2)n[nH]1 (configuration not stated)	n	n
COC(=O)Oc1c(Cl)cc2oc(=O)sc2c1[N+](=O)[O-]	81.0	n
O=C(CSc1nc2ccc(NC(=O)c3ccccc3)cc2s1)Nc1nccs1	n	n
CCN1C(=O)c2ccc(S(=O)(=O)c3ccc(C(=O)O)cc3)cc2C1=O	n	n
Cc1[nH]c2ccccc2c1C(Nc1cccc(C(F)(F)F)c1)c1cccnc1 (configuration not stated)	n	n
Cc1ccccc1Nc1nc(-c2c(C)nc3sccn23)cs1	56	n
O=C(c1cccc2c1OCCCO2)N(Cc1ccccn1)Cc1ccccn1	x	n
CCSc1nnc(NC(=O)c2cnccn2)s1	n	n
COc1ccc(-n2nc(C(=O)NCC(=O)Nc3cc(C)ccc3OC)c3ccccc3c2=O)cc1	n	n
Cc1c(Cl)c(C(F)(F)F)nn1CC(=O)Nc1ccc(Cl)c(Cl)c1	100	n
CC(C)CC(C(=O)Nc1cccc(O)c1)N1C(=O)c2ccccc2C1=O (configuration not stated)	n	n
CC(=O)C1=C(C)NC(SCc2cccc([N+](=O)[O-])c2)=C(C#N)C1c1cccc(C)c1 (configuration not stated)	n	n
CCOC(=O)c1ccc(NS(=O)(=O)c2ccc3[nH]c4c(c3c2)CCCC4)cc1	87	n
COC(c1cccs1)c1c(C)[nH]c2ccccc12 (configuration not stated)	60.0	n
CCn1c(C2CCN(C(=O)Nc3cc(Cl)cc(Cl)c3)CC2)cc(=O)n2nccc12	n	n
